Assay results taken from the supplement of paper PMC9135407.
“And” between values parts separate entries of the source, which are not always exact repeats. Equal entries are not always repeated. Structures can show the parent of a compound that is named as a salt. The campaign covered roughly 5,800 compounds. About 620 (11%) showed activity.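 Rule for the calls: active = score above a cut-off or among the top three wells of a plate; in these data no inactive exceeds 0.85.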 Many of the other results were omitted from the sample, so actives are more common in it than they were.

Tested on: primary human hepatic stellate cells (donor 1)
Test: scaled lipid accumulation score (0 = DMSO-like, 1 = nortriptyline-like); higher = stronger HSC inactivation (lipid re-accumulation), active = hit call of the paper
Settings: 48 h
[1] = library stock concentration: 1 mM
[2] = library stock concentration: 10 mM
[3] = library stock concentration: 3.33 mM
[4] = library stock concentration: 2 mM
[5] = library stock concentration: 400 uM
[6] = library stock concentration: 80 uM

CCCCC[C@H](O)/C=C/[C@H]1[C@H](O)CC(=O)[C@@H]1C/C=C\CCCC(=O)NC(CO)CO [Prostaglandin E2 serinol amide]
scaled lipid accumulation score [1]: ≤ 0 (inactive)

CCN[C@@H]1C[C@H](N)[C@@H](O[C@H]2OC(CN)=CC[C@H]2N)[C@H](O)[C@H]1O[C@H]1OC[C@](C)(O)[C@H](NC)[C@H]1O [Netilmicin sulfate]
scaled lipid accumulation score (library stock concentration: 3 mM): ≤ 0 (inactive)

CC1=C(/C=C/C(C)=C\C=C\C(C)=C\C(=O)O)C(C)(C)CCC1 [9-cis Retinoic acid]
scaled lipid accumulation score [1]: ≤ -0.021 (inactive)

NC1C=CC=C(C(=O)O)C1 (configuration not stated) [Gabaculine hydrochloride]
scaled lipid accumulation score [2]: ≤ 0 (inactive)

CCCCC[C@H](O)/C=C/C1=C(CCCCCCC(=O)O)C(=O)CC1 [Prostaglandin B1]
scaled lipid accumulation score [1]: ≤ 0 (inactive) and ≤ -0.021 (inactive)

O=C(NC[C@H]1CN(c2ccc(N3CCOCC3=O)cc2)C(=O)O1)c1ccc(Cl)s1 [Rivaroxaban]
scaled lipid accumulation score [3]: ≤ 0 (inactive) | scaled lipid accumulation score [2]: ≤ 0 (inactive)

Cc1ccccc1N=Nc1ccc(NC(=O)c2ccnn2C)c(C)c1
scaled lipid accumulation score [2]: ≤ -0.006 (inactive)

Cc1[nH]c(/C=C2\C(=O)Nc3ccccc32)c(C)c1CCC(=O)O [SU-6668 (TSU-68, Orantinib) (2 mM)]
scaled lipid accumulation score [4]: 0.047 (inactive)

CCN(CC)CCNC(=O)c1c(C)[nH]c(/C=C2\C(=O)Nc3ccc(F)cc32)c1C.O=C(O)C[C@H](O)C(=O)O
scaled lipid accumulation score [4]: 1.66 (active)

CCN(CC)CCNC(=O)c1c(C)[nH]c(/C=C2\C(=O)Nc3ccc(F)cc32)c1C [Sunitinib Malate]
scaled lipid accumulation score [3]: 0.775 (inactive) | scaled lipid accumulation score [2]: 0.432 (inactive)

CCN(CC)CCNC(=O)c1c(C)[nH]c(/C=C2\C(=O)Nc3ccc(Cl)cc32)c1C
scaled lipid accumulation score [3]: 0.556 (inactive)

Cc1[nH]c(/C=C2\C(=O)Nc3ccccc32)c(C)c1CCC(=O)O [TSU-68 (SU6668, Orantinib)]
scaled lipid accumulation score [3]: ≤ 0 (inactive) | scaled lipid accumulation score [2]: ≤ 0 (inactive)

CCN(CC)CCNC(=O)c1c(C)[nH]c(/C=C2\C(=O)Nc3ccc(F)cc32)c1C
scaled lipid accumulation score [5]: 0.189 (inactive) | scaled lipid accumulation score [2]: 0.43 (inactive)

Cc1[nH]c(/C=C2\C(=O)Nc3ccccc32)c(C)c1CCC(=O)O [SU-6668 (TSU-68, Orantinib) (10 mM)]
scaled lipid accumulation score [2]: 0.012 (inactive)

Cc1[nH]c(/C=C2\C(=O)Nc3ccccc32)c(C)c1CCC(=O)O
scaled lipid accumulation score [2]: 0.019 (inactive)

CCOC(=O)c1c(C)[nH]c(/C=C2\C(=O)Nc3ccccc32)c1C [VEGF Receptor 2 Kinase Inhibitor I]
scaled lipid accumulation score [3]: ≤ 0 (inactive)

CCN(CC)CCNC(=O)c1c(C)[nH]c(/C=C2\C(=O)Nc3ccc(F)cc32)c1C.O=C(O)C[C@H](O)C(=O)O [Sunitinib malate]
scaled lipid accumulation score [4]: 0.997 (active)

Cc1[nH]c(/C=C2\C(=O)Nc3ccccc32)c(C)c1CCC(=O)O [SU-6668 (TSU-68, Orantinib) (0.4 mM)]
scaled lipid accumulation score [5]: 0.175 (inactive)

CCN(CC)CCNC(=O)c1c(C)[nH]c(/C=C2\C(=O)Nc3ccc(F)cc32)c1C [Sunitinib malate]
scaled lipid accumulation score [6]: ≤ -0.009 (inactive) | scaled lipid accumulation score [5]: ≤ -0.009 (inactive) | scaled lipid accumulation score [2]: ≤ -0.07 (inactive) and 0.421 (inactive)

CCC=CCC=CCC=CCC=CCCCCCCC(=O)O [.omega.-3 Arachidonic Acid]
scaled lipid accumulation score [1]: ≤ 0 (inactive)

CCN(CC)CCN(Cc1ccc(-c2ccc(C(F)(F)F)cc2)cc1)C(=O)Cn1c(SCc2ccc(F)cc2)nc(=O)c2c1CCC2
scaled lipid accumulation score [3]: 0.746 (inactive) | scaled lipid accumulation score [2]: 0.058 (inactive)

COc1ccc(-c2coc3cc(O)ccc3c2=O)cc1 [Formononetin]
scaled lipid accumulation score [3]: ≤ 0 (inactive) | scaled lipid accumulation score [2]: ≤ 0 (inactive) and ≤ -0.027 (inactive)

Nc1ccc2cn[nH]c2c1
scaled lipid accumulation score [2]: ≤ 0 (inactive)

CC(C)(CO)[C@@H](O)C(=O)NCCC(=O)NCCSSCCNC(=O)CCNC(=O)[C@H](O)C(C)(C)CO
scaled lipid accumulation score [2]: ≤ 0 (inactive)

COC(=O)C1=C(C)NC(C)=C(C(=O)OCCCN2CCC(c3ccccc3)(c3ccccc3)CC2)[C@H]1c1cccc([N+](=O)[O-])c1 [Niguldipine]
scaled lipid accumulation score (library stock concentration: 7.7 mM): ≤ -0.021 (inactive)

COC(=O)C1=C(C)NC(C)=C(C(=O)OCCCN2CCC(c3ccccc3)(c3ccccc3)CC2)[C@H]1c1cccc([N+](=O)[O-])c1 [(S)-(+)-Niguldipine hydrochloride]
scaled lipid accumulation score [2]: ≤ -0.006 (inactive)

Cl.N#Cc1ccc2[nH]cc(CCCCN3CCN(c4ccc5oc(C(N)=O)cc5c4)CC3)c2c1 [Vilazodone HCl]
scaled lipid accumulation score [2]: 1.1 (active)

N#Cc1ccc2[nH]cc(CCCCN3CCN(c4ccc5oc(C(N)=O)cc5c4)CC3)c2c1 [Vilazodone HCl]
scaled lipid accumulation score [3]: 0.512 (inactive)

Cc1c(C(=O)N(C)C2CCCCC2)sc2nc3ccc(N)cc3n12
scaled lipid accumulation score [2]: 0.01 (inactive)

O=C(Nc1ccc2[nH]ncc2c1)C1CCC1 [Rhodblock 6]
scaled lipid accumulation score [2]: 0.092 (inactive)

O=C(Nc1ccc2[nH]nc(-c3ccncc3)c2c1)[C@@H]1CCN(CC(=O)N2CCN(c3ccc(-c4ncccn4)cc3)CC2)C1 [listing 1 of 2 here]
scaled lipid accumulation score [6]: ≤ -0.001 (inactive) | scaled lipid accumulation score [5]: ≤ -0.001 (inactive) | scaled lipid accumulation score [4]: ≤ -0.001 (inactive)

O=C(Nc1ccc2[nH]nc(-c3ccncc3)c2c1)[C@@H]1CCN(CC(=O)N2CCN(c3ccc(-c4ncccn4)cc3)CC2)C1 [listing 2 of 2 here]
scaled lipid accumulation score [2]: 0.909 (active)

O=C(OC[C@H]1O[C@@H](OC(=O)c2cc(O)c(O)c(OC(=O)c3cc(O)c(O)c(O)c3)c2)[C@H](OC(=O)c2cc(O)c(O)c(OC(=O)c3cc(O)c(O)c(O)c3)c2)[C@@H](OC(=O)c2cc(O)c(O)c(OC(=O)c3cc(O)c(O)c(O)c3)c2)[C@@H]1OC(=O)c1cc(O)c(O)c(OC(=O)c2cc(O)c(O)c(O)c2)c1)c1cc(O)c(O)c(OC(=O)c2cc(O)c(O)c(O)c2)c1 [Tannic acid]
scaled lipid accumulation score [2]: ≤ -0.027 (inactive)

CCN1CCC[C@H]1CNC(=O)c1c(O)c(Cl)cc(Cl)c1OC [S(+)-Raclopride L-tartrate]
scaled lipid accumulation score [2]: ≤ 0 (inactive)

CCN1CCC[C@H]1CNC(=O)c1c(O)c(Cl)cc(Cl)c1OC [Raclopride]
scaled lipid accumulation score [2]: ≤ 0 (inactive) and ≤ -0.006 (inactive)

CCc1cc(Cl)c(OC)c(C(=O)NC[C@@H]2CCCN2CC)c1O.Cl [Eticlopride hydrochloride]
scaled lipid accumulation score [2]: 0.978 (active)

CCc1cc(Cl)c(OC)c(C(=O)NC[C@@H]2CCCN2CC)c1O
scaled lipid accumulation score [2]: 0.351 (inactive)

CCCCC[C@H](O)/C=C/[C@@H]1[C@@H](C/C=C\CCCC(=O)O)[C@@H](O)C[C@@H]1O [11.beta.-Prostaglandin F2.alpha.]
scaled lipid accumulation score [1]: ≤ 0 (inactive)

CCCCC[C@H](O)/C=C/[C@@H]1[C@@H](C/C=C\CCCC(=O)O)[C@@H](O)C[C@@H]1O [9a,11b-Prostaglandin F2]
scaled lipid accumulation score [1]: ≤ -0.021 (inactive)

CCCCCCCCCCCCCCCCCCCCCCCCCCCCCCO [n-Triacontanol]
scaled lipid accumulation score [1]: 0.026 (inactive)

O=C(O)Cc1ccccc1Nc1c(Cl)cccc1Cl [Diclofenac Diethylamine]
scaled lipid accumulation score [3]: ≤ 0 (inactive) | scaled lipid accumulation score [2]: ≤ 0 (inactive)

O=C(O)Cc1ccccc1Nc1c(Cl)cccc1Cl [Diclofenac Potassium]
scaled lipid accumulation score [3]: ≤ 0 (inactive) | scaled lipid accumulation score [2]: ≤ 0 (inactive)

COc1ccccc1CNCCCCCCNCCCCCCCCNCCCCCCNCc1ccccc1OC [Methoctramine tetrahydrochloride]
scaled lipid accumulation score [2]: 0.621 (inactive)

O=C(O)Cc1ccccc1Nc1c(Cl)cccc1Cl
scaled lipid accumulation score [2]: ≤ 0 (inactive)

O=C(O)Cc1ccccc1Nc1c(Cl)cccc1Cl [Diclofenac (sodium salt)]
scaled lipid accumulation score [1]: ≤ 0 (inactive)

O=C(O)Cc1ccccc1Nc1c(Cl)cccc1Cl [Diclofenac sodium]
scaled lipid accumulation score: 0.036 (inactive) | scaled lipid accumulation score (library stock concentration: 6.3 mM): 0.003 (inactive) | scaled lipid accumulation score [2]: ≤ -0.07 (inactive) and ≤ 0 (inactive)

O=C(O)Cc1ccccc1Nc1c(Cl)cccc1Cl [Diclofenac Sodium]
scaled lipid accumulation score [3]: ≤ 0 (inactive) | scaled lipid accumulation score [2]: 0.007 (inactive)

Cl.Cl.Clc1ccccc1CNC[C@H]1CC[C@H](CNCc2ccccc2Cl)CC1
scaled lipid accumulation score [2]: 1.48 (active)

Cc1ncc(CSSCc2cnc(C)c(O)c2CO)c(CO)c1O
scaled lipid accumulation score [2]: ≤ 0 (inactive)

O=C1c2c(O)cc(CO)cc2C(OC2OC(CO)C(O)C(O)C2O)c2cccc(OC3OC(CO)C(O)C(O)C3O)c21 (configuration not stated) [CASANTHRANOL [cascaroside A shown]]
scaled lipid accumulation score [2]: ≤ 0 (inactive)

CCCCCCCCCCCSCC(=O)O [3-Thiatetradecanoic Acid]
scaled lipid accumulation score [1]: 0.006 (inactive)

Cn1cc(-c2[nH]c3cc(NC(=O)[C@H](N)C4CCCCC4)cc4c3c2C=NNC4=O)cn1
scaled lipid accumulation score [3]: ≤ 0 (inactive) | scaled lipid accumulation score [2]: 0.077 (inactive)

CN1c2cc3c(cc2N=C(c2ccc(C(=O)O)cc2)c2ccccc21)C(C)(C)CCC3(C)C
scaled lipid accumulation score [2]: 0.08 (inactive)

CNCCC[C@]12CC[C@H](c3ccccc31)c1ccccc12 [Maprotiline HCl]
scaled lipid accumulation score (library stock concentration: 7.2 mM): 1.22 (active)

CNCCCC12CCC(c3ccccc31)c1ccccc12 [Maprotilline HCl]
scaled lipid accumulation score [2]: 1.35 (active)

CNCCCC12CCC(c3ccccc31)c1ccccc12 [Maprotiline HCl]
scaled lipid accumulation score [3]: 0.678 (inactive)

C=CCN1CCc2c(cc(O)c(O)c2Cl)C(c2ccccc2)C1 (configuration not stated)
scaled lipid accumulation score [2]: 0.02 (inactive)

NCCNC(=O)c1ccc(Cl)cn1 [Lazabemide hydrochloride]
scaled lipid accumulation score [2]: ≤ -0.001 (inactive)

CCCCNC(=O)[C@@H]1Cc2ccccc2N1C(=O)[C@@H](N)CC [Butabindide oxalate]
scaled lipid accumulation score [2]: 0.016 (inactive)

CCCCCCCCCCCC=CC(C)(C)C=CCCCC(=O)O [7,7-Dimethyleicosadienoic acid]
scaled lipid accumulation score [1]: ≤ -0.02 (inactive)

Clc1ccc2c(c1)N=C(N1CCNCC1)c1ccccc1N2 [N-Desmethylclozapine] [listing 1 of 2 here]
scaled lipid accumulation score [2]: 0.668 (inactive)

CN1CCN(C2=Nc3cc(Cl)ccc3Nc3ccccc32)CC1 [Clozapine] [listing 1 of 2 here]
scaled lipid accumulation score [2]: 0.977 (active)

CN1CCN(C2=Nc3cc(Cl)ccc3Nc3ccccc32)CC1
scaled lipid accumulation score [2]: 0.854 (active)

Clc1ccc2c(c1)N=C(N1CCNCC1)c1ccccc1N2 [N-Desmethylclozapine] [listing 2 of 2 here]
scaled lipid accumulation score [2]: 0.941 (active)

CN1CCN(C2=Nc3cc(Cl)ccc3Nc3ccccc32)CC1 [Clozapine] [listing 2 of 2 here]
scaled lipid accumulation score: 1 (active)

CN1CCN(C2=Nc3cc(F)ccc3Cc3ccccc32)CC1 [Fluperlapine]
scaled lipid accumulation score [2]: 0.448 (inactive)
